The record followed here is PubChem BioAssay (NCI).

Among the test systems are DU-145 prostate; K-562 leukemia; MALME-3M melanoma; MDA-MB-231 breast; SF-268 CNS; SF-295 CNS; SF-539 CNS; M14 melanoma; RXF 393 renal; UACC-257 melanoma.
Common to all, as to experiment: NCI-60 one-dose screen, 48 h (100 = growth as untreated, 0 = no growth, -100 = all killed)
What all share (details): 10 µM unless noted

The panel holds about 83,000 compounds, 20% with a hit somewhere; the sample as a whole holds those more often.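 Percent growth is the endpoint: 0 to 100 indicates growth inhibition (40 means 60% inhibition), 0 means no net growth, and negative values indicate cell death.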 A number with no mark means an inactive call. Active and inactive are the calls of the source. The calls were made as follows: active = growth percent below 10; inactive = the rest.

Turning to `COC(=O)C1CCC(NC(=O)c2csc([C@@H](C[C@H](C(C)C)N(C)C(=O)[C@@H](NC(=O)[C@H]3CCCCN3C)C(C)C)OC(C)=O)n2)CC1` (stereo partly specified), the growth with DU-145 prostate is 9.8% (active); with K-562 leukemia, 10%; in the assay with MALME-3M melanoma, 57.8%; with MDA-MB-231 breast it was 12.1%; in the assay with SF-268 CNS, 22.6%; in the assay on SF-295 CNS, 2.5% (active). Also, the growth in the assay with SF-539 CNS was -10.1% (active); in the assay on M14 melanoma, 1.47% (active).

In the case of `CCOC(=O)CCC(NC(=O)C(Cc1ccc(N(CCCl)CCCl)cc1)NC=O)C(=O)OCC` (stereo unspecified), the growth in the assay on DU-145 prostate is 36.3%; in the assay on K-562 leukemia, 35.6%; in the assay with MALME-3M melanoma, -80.2% (active); in the assay on RXF 393 renal, -75.9% (active); in the assay with SF-295 CNS it was 21.5%; in the assay with SF-539 CNS, -61.7% (active). Moreover, the growth was -9.97% (active) with UACC-257 melanoma and -62.9% (active) in the assay on M14 melanoma.

With `C=C1[C@@H](C)[C@H]2[C@H](Cc3ccccc3)NC(=O)[C@]23[C@@H](O)/C=C/[C@@](C)(O)C(=O)[C@@H](C)C/C=C/[C@H]3[C@@H]1O`, the growth was 82.9% in the assay with DU-145 prostate; 52% in the assay with K-562 leukemia; 62.5% in the assay on MALME-3M melanoma; 32.9% in the assay with MDA-MB-231 breast; 24.5% with SF-268 CNS; 39.2% with SF-295 CNS. Moreover, the figures for the growth with SF-539 CNS and in the assay with M14 melanoma were 21.9% and 68.8%, respectively.

For the compound `Cc1ccc(Nc2nc3c(s2)C2=CC[C@@H]4[C@H](CC[C@]5(C)C(=O)CC[C@@H]45)[C@@]2(C)CC3)cc1`, the growth is 46.5% in the assay with DU-145 prostate; 19.8% in the assay with K-562 leukemia; 70% in the assay on MALME-3M melanoma; 52.8% with MDA-MB-231 breast; 56.3% with SF-268 CNS; 5.48% (active) in the assay on SF-295 CNS. Besides, the growth is 3.73% (active) with SF-539 CNS, 80.3% in the assay on UACC-257 melanoma and 62.2% in the assay on M14 melanoma.

On to `C=CCCCCCCCCC(=O)[O-].C=CCCCCCCCCC(=O)[O-].[Zn+2]`, for which the growth in the assay with DU-145 prostate is 114%; in the assay with K-562 leukemia it was 92%; with MALME-3M melanoma, 108%; in the assay with SF-268 CNS it was 106%; in the assay with SF-295 CNS, 97.7%; in the assay with SF-539 CNS, 97.9%. For the same compound, the growth with UACC-257 melanoma was 98.5%; in the assay on M14 melanoma it was 107%.

For the compound `Clc1ccc(COC(Cn2ccnc2)c2ccc(Cl)cc2Cl)cc1` (stereo unspecified), the growth is 71.6% with DU-145 prostate; -4.49% (active) in the assay on K-562 leukemia; 42.9% in the assay with MALME-3M melanoma; 57.6% with MDA-MB-231 breast; 52.1% in the assay with SF-268 CNS; 17.9% in the assay on SF-295 CNS. For the same compound, the growth with SF-539 CNS was 87.7%; in the assay with UACC-257 melanoma, 61.9%; with M14 melanoma, 58.9%.

`COC(=O)[C@@H](C)C[C@H](Cc1cn(C)c2ccccc12)NC(=O)c1csc([C@@H](C[C@H](C(C)C)N(C)C(=O)[C@@H](NC(=O)[C@H]2CCCCN2C)C(C)C)OC(C)=O)n1`: the growth was 12.4% in the assay on DU-145 prostate; 6.65% (active) in the assay with K-562 leukemia; 50.4% with MALME-3M melanoma; 5.09% (active) in the assay on MDA-MB-231 breast; 16.6% in the assay with SF-268 CNS; -0.0499% (active) with SF-295 CNS. The growth is -8.57% (active) in the assay on SF-539 CNS and -10.2% (active) in the assay on M14 melanoma.

For `CC1(C)[C@H](O)[C@H](F)C[C@@]2(C)Oc3ccc(C(=O)Nc4ccc5c(c4)NC(=O)C54CCN(CCCCC#N)CC4)cc3C[C@H]12`, the growth in the assay on DU-145 prostate was 48.5%; with K-562 leukemia it was 2.93% (active); with MALME-3M melanoma it was 13.5%; in the assay with MDA-MB-231 breast it was 28.8%; in the assay with SF-268 CNS, 43.6%; in the assay with SF-295 CNS, -59.6% (active). The growth was 8.86% (active) in the assay with SF-539 CNS and -6.54% (active) with M14 melanoma.

Turning to `CN(C)C(=O)Oc1ccccc1-c1ccccc1`, the growth in the assay with DU-145 prostate is 111%; in the assay on K-562 leukemia, 89.5%; with MALME-3M melanoma, 110%; in the assay with MDA-MB-231 breast it was 110%; with SF-268 CNS, 102%; in the assay with SF-295 CNS it was 97.4%. Further, the growth in the assay on SF-539 CNS and in the assay on M14 melanoma was 103% in each case.

On to `COC(=O)C12CC(NC(=O)c3csc([C@@H](C[C@H](C(C)C)N(C)C(=O)[C@@H](NC(=O)[C@H]4CCCCN4C)C(C)C)OC(C)=O)n3)(C1)C2`, for which the growth with DU-145 prostate is 16.6%; in the assay with K-562 leukemia, 12%; in the assay on MALME-3M melanoma it was 54.4%; in the assay with MDA-MB-231 breast it was 11.9%; with SF-268 CNS, 22.9%; in the assay on SF-295 CNS, -11.2% (active). The figures for the growth in the assay with SF-539 CNS and in the assay with M14 melanoma were -29.9% (active) and 2.68% (active), respectively.

As to `CC[C@H](C)[C@H](NC(=O)[C@H]1CCCCN1C)C(=O)N(C)[C@H](CCc1nc(C(=O)N[C@@H](Cc2ccccc2)C[C@H](C)C(=O)OC)cs1)C(C)C`, the growth was 6.52% (active) in the assay on DU-145 prostate; 9.7% (active) in the assay on K-562 leukemia; 65.4% in the assay with MALME-3M melanoma; 11.8% in the assay on MDA-MB-231 breast; 19.6% with SF-268 CNS; 7.05% (active) with SF-295 CNS. Further, the results for the growth in the assay with SF-539 CNS and in the assay with M14 melanoma were 0.775% (active) and -15.3% (active), respectively.

Consider `CC1(C)N=C(N)N=C(N)N1c1ccc(CCCCc2ccc(Cl)c(S(=O)(=O)F)c2)c(Cl)c1`, for which the growth with DU-145 prostate was 35.3%; in the assay with K-562 leukemia it was 9.3% (active); in the assay on MALME-3M melanoma it was 17.4%; in the assay on MDA-MB-231 breast it was 52.6%; with SF-268 CNS, 18.7%; in the assay with SF-295 CNS it was 18.7%. Also, the figures for the growth in the assay on SF-539 CNS, in the assay with UACC-257 melanoma and in the assay with M14 melanoma were 14%, 18.3% and 20.7%, respectively.

On to `COc1cccc(C=NC(Cc2cnc[nH]2)C(=O)O)c1O` (stereo unspecified), for which the growth was 121% with DU-145 prostate; 135% with K-562 leukemia; 102% in the assay with MDA-MB-231 breast; 3.56% (active) with RXF 393 renal; 112% with SF-268 CNS; 70.3% in the assay on SF-295 CNS. Also, the growth was 93.1% in the assay on SF-539 CNS, 46.7% in the assay on UACC-257 melanoma and 89.7% in the assay on M14 melanoma.

For the compound `CC(C)=CCC/C(C)=C/C=N\N=C(/N)N[N+](=O)[O-]`, the growth with DU-145 prostate is 102%; in the assay on K-562 leukemia, 95.9%; in the assay with MALME-3M melanoma, 93.5%; with RXF 393 renal, 122%; with SF-268 CNS, 93%; in the assay on SF-295 CNS, 101%. In addition, the growth with SF-539 CNS was 89.2%; with UACC-257 melanoma, 107%; with M14 melanoma, 102%.

For `O[C@H](CN1CC1)[C@@H](O)CN1CC1`, the growth is 39.5% in the assay on DU-145 prostate; 65.9% in the assay with K-562 leukemia; 109% with MDA-MB-231 breast; 77.2% with RXF 393 renal; 45.5% with SF-268 CNS; 19.6% in the assay with SF-295 CNS. For the same compound, the growth in the assay on SF-539 CNS was 24.6%; in the assay with UACC-257 melanoma, 86.3%; with M14 melanoma, 48.9%.
